Experimental data reported in PubChem BioAssay AID886 (National Center for Advancing Translational Sciences (NCATS), 2007).
Values joined by “and” are separate entries in the source; they are usually repeats but may differ in a detail not shown here. Identical values can stand only once. About 2,500 (3.4%) of roughly 73,000 compounds were called active. Where a call stands in place of a potency, no number is given. Not shown: some 7% with an inconclusive outcome. The call rests on the fitted dose curve; in most records, active means well fitted inhibition curve with a large enough effect; inconclusive means small, poorly fitted or top-dose-only effect; inactive means no such curve, though single readings can be large or run the other way. The sample as a whole holds a higher share of actives than the screen did.

Each compound was assayed against 3-hydroxyacyl-CoA dehydrogenase type-2 (Homo sapiens) (UniProt Q99714) (assay: qHTS Assay for Inhibitors of HADH2 (Hydroxyacyl-Coenzyme A Dehydrogenase, Type II)). Conditions: recombinant HADH2, NADH fluorescence, beta-hydroxybutyryl-CoA; series mostly up to 57.1 µM.
Excerpt: Assay Overview: NIH Molecular Libraries Screening Centers Network [MLSCN] NIH Chemical Genomics Center [NCGC] Structural Genomics Consortium [SGC] Grant Number: None HADH2: Hydroxyacyl-Coenzyme A dehydrogenase, type II, was supplied by researchers at the Structural Genomics Consortium, Oxford University lab (PI Udo Oppermann). The mitochondrial enzyme 17-hydroxysteroid dehydrogenase type 10 (HSD17-10) previously classified as type II hydroxyacyl-CoA dehydrogenase (HADH2) catalyzes the NAD+ dependent oxidation of a variety of substrates including acyl-CoAs, androgens and neurosteroids as well as bile acids(Shafqat N, Marschall HU, Filling C, et al. Biochemical Journal. 2003;376(Pt 1):49-60). The role in neurodegeneration by binding to amyloid-peptide led to its identification (Oppermann UC, et al FEBS Letters. 1999;451(3):238-242 and Yan SD, et al. Nature. 1997;389(6652):689-695), and mutations in its gene appear to be causative for 2-methyl-3-hydroxybutyryl-CoA dehydrogenase deficiency (Ofman R, et al. American Journal of Human Genetics. 2003;72(5):1300-1307). The enzyme was produced by E.coli fermentation as His-tagged recombinant for the purpose of X-ray structure determination, and had been mass-spectrometry characterized. Inhibition of HADH2 activity was screened by utilizing beta-hydroxybutyryl coenzyme A as an electron donor and NAD+ as an electron acceptor/cofactor. An increase in the fluorescence intensity due to conversion of NAD+ to NADH was used to measure the enzyme activity.
Assay Protocol: Buffer: 100 mM Tris-HCl pH 9.0, containing 0.01 % Tween-20. Reagents/Controls: Buffer in columns 3 and 4 as negative control (no enzyme). Substrate/cofactor solution: 1 mM NAD+ and 90 uM beta-hydroxybutyryl coenzyme A (Sigma-Aldrich, St. Louis, MO) final concentrations dispensed throughout the plate. Enzyme: 20 nM HADH2 final concentration in columns 1, 2, 5-48. Column 1 is neutral (100% activity). Column 2 contained titration of apomorphine (Sigma-Aldrich, A 4393, PubChem CID 2215, top concentration 500 uM, then 1:2 dilution in duplicate) Assay Steps: Three uL of enzyme were dispensed to 1536-well Greiner black solid bottom plates. Compounds and controls (23 nL) were transferred via Kalypsys PinTool. The plates were incubated for 15 min at room temperature, and then 1 uL of substrate/cofactor solution was added to start the reaction. The plates were immediately transferred to and read every 30 seconds for 4 min on ViewLux High-throughput CCD imager (Perkin-Elmer) using 360 nm excitation and 450 nm emission fluorescence protocol. The fluorescence intensity difference between the last and the first time points was used to compute reaction progress.
Further: nearly all actives have a fitted effect of over 60% in size.
Potency means the concentration at half of the fitted maximal effect.

Sequence of 3-hydroxyacyl-CoA dehydrogenase type-2 (Homo sapiens) (Q99714 whole entry, looked up): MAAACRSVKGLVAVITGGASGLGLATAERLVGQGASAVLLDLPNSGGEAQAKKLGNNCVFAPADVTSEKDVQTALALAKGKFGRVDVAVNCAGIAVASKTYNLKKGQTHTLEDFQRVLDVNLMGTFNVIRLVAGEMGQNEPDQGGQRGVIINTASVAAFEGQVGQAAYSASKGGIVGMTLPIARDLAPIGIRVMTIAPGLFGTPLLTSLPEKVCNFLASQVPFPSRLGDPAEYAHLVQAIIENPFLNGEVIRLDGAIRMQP
Sequence of 3-hydroxyacyl-CoA dehydrogenase type-2 (Homo sapiens) (Q99714 whole entry, looked up): as above

Compound | Potency | activity change, negative = inhibition
Clc1ccc([C@@H]2C[C@H]3CC[C@@H]2N3)cn1 | inactive | 
O=C1C2(Cl)C3(Cl)C4(Cl)C(Cl)(Cl)C5(Cl)C3(Cl)C1(Cl)C5(Cl)C24Cl (stereo not given) | inactive | 
N[C@H](Cc1o[nH]c(=O)c1Cl)C(=O)O | inactive | 
CCCCN1C2CCC1CC(OC(c1ccc(F)cc1)c1ccc(F)cc1)C2 (stereo not given) | inactive | 
COc1ccc(CN2CCN(c3ccccc3F)CC2)c(OC)c1 |  | -2.55% [at 11.4 µM] (inactive)
ClCCBr | inactive | 
CC(C)(O/N=C(\C(=O)N[C@@H]1C(=O)N2C(C(=O)[O-])=C(C[n+]3ccccc3)CS[C@@H]12)c1csc(N)n1)C(=O)O | 7.94 µM (active) | 
C/C(=C\C=C/[C@@H](C)C(=O)O)[C@H]1CN[C@H](C(=O)O)[C@@H]1CC(=O)O | inactive | 
Cc1cccc([C@H](C)c2cnc[nH]2)c1C | inactive | 
C[C@H](Br)C(=O)N[C@H](CO)C(=O)O |  | -0.293% [at 11.4 µM] (inactive)
c1ccc(CN2CC[C@@]3(CCCNC3)C2)cc1 | inactive | 
Cc1cc(-c2ccc(N)c(C)c2)ccc1N | inactive | 
Fc1ccc(C(OCCN2CCN(C/C=C\c3ccccc3)CC2)c2ccc(F)cc2)cc1 | inactive | 
CC[C@]1(O)C(=O)OCc2c1cc1n(c2=O)Cc2cc3ccccc3nc2-1 | inactive | 
ClC(Cl)(Cl)c1ccccc1 | inactive | 
Clc1ccccc1 | inactive | 
NCC[Se][Se]CCN |  | 1.13% [at 11.4 µM] (inactive)
Nc1ccc([N+](=O)[O-])cc1 | inactive | 
CC(=O)O[C@H]1CC[C@@]2(C)[C@@H](CC[C@H]3[C@H]2CC(=O)[C@]2(C)[C@@H]3C[C@@H](N3CC3)[C@H]2C(C)=O)C1 |  | 16.9% [at 11.4 µM] (inactive)
BrC1C(Br)C(Br)C(Br)C(Br)C1Br (stereo not given) | 25.1 µM (active) | 
CCOC(=O)c1c(-c2ccccc2)oc2ccc(OC(=O)N(C)C)cc12 | 7.94 µM (active) | 
CC(=O)c1c(O)c(C)c(O)c(Cc2c(O)c3c(c(C(=O)/C=C\c4ccccc4)c2O)OC(C)(C)C=C3)c1O | 12.6 µM (active) and 1 µM (active) | 
CC(Cl)Cl | inactive | 
O=[N+]([O-])c1ccc(Cl)c(Cl)c1 | 31.6 µM (active) | 
NC[C@H](O)c1ccc(O)cc1 | inactive | 
COC(=O)N(c1ccc(OC)cc1)P1(=S)OCCC(C)O1 (stereo not given) | 1 µM (active) | 
CC(C)(c1ccccc1)c1ccc(O)cc1 | inactive | 
O=C(O)C(=O)Cc1ccc2c(c1)OCO2 |  | -12.9% [at 11.4 µM] (inactive)
Nc1ccc(Cc2ccc(N)c(Cl)c2)cc1Cl | inactive | 
C[C@@]12CC[C@H]3[C@@H](CC[C@]4(O)C[C@H](O)CC[C@@]34C=O)[C@]1(O)CC[C@@H]2C1=CC(=O)OC1 | inactive | 
